Only some compounds are listed: those with a hit (about 4% of all), similar ones and a draw of the others.
CF NFkB block: inhibitors of PAF-induced NF-kB signaling, primary screen, cell-based, GFP fluorescence, uHTS | KKLEB NF-kB-GFP reporter, GFP fluorescence overnight | 0.86% of 360,000 active | inhibition, % at 5 µM;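 active means at least 50% inhibition at 5 µM, scaled per plate between neutral and stimulator controls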;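 further: PAF is a Pseudomonas aeruginosa culture filtrate used as stimulus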
TROY signal inh: inhibitors of TROY-driven NF-kB signaling, primary screen, Q293 LMP1-TROYcd cells, NF-kB luciferase, uHTS. Q293 LMP1-TROYcd NF-kB luciferase reporter, 4 h. inhibition, % at 10 µM. AID 1347056, 2019. 0.98% of 360,000 active;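 active means compounds whose plate-normalised and pattern-corrected inhibition of the luciferase reporter signal at the single screening dose is 50% or more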
Peg3 promoter: Peg3 promoter-driven luciferase inhibitors, primary screen, cell-based, HeLa, luciferase luminescence. 1.7% of 360,000 active. AID 588405, 2011. HeLa PEG-Prom luciferase reporter, overnight. inhibition, % at 20 µM;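 active means inhibition of at least 50% at 20 µM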
HIF-2a inh: HIF-2a reporter inhibitors, primary screen, luminescence, 786-0 RCC cells | 786-0 RCC cells HIF-2a reporter, luciferase luminescence, overnight | 0.72% of 360,000 active | inhibition, % at 18.8 µM;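 active means inhibition of the luminescence signal of 40% or more relative to plate controls, in a single-dose primary screen at 18.75 µM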
KKLEB tox: cytotoxicity in KKLEB CF airway cells, primary screen, cytotoxicity control for CF NF-kB inhibitor project, cell-based, uHTS, fluorescence assay plates; KKLEB CF airway cells viability, ATPlite luminescence, overnight; stronger effect = lower value; cells stimulated with P. aeruginosa culture filtrate; activity change (cytotoxicity), % at 5 µM; 0.36% of 360,000 active;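 active means corrected activity change at or below -50% at 5 µM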
TWEAK-Fn14 inh: inhibitors of TWEAK-Fn14 signaling, primary screen, luciferase reporter cells, uHTS | TWEAK-stimulated Fn14 reporter cells, luciferase luminescence, 8 h | inhibition, % at 10 µM | 2% of 360,000 active; in the data active means inhibition above about 50%
Mdm2 MdmX conf: retested Mdm2-MdmX interaction blockers, confirmation, cell-based, luminescence, single concentration, set 2; shares compounds with HIF-2a inh; SaOS-2 split-luciferase Mdm2/MdmX complementation; inhibition, % at 8 µM; 99% of 740 active; AID 504601, 2011;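 active means mean inhibition of the luminescence signal across two replicates at or above 26 percent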
Target sequence (O15151 whole entry, looked up): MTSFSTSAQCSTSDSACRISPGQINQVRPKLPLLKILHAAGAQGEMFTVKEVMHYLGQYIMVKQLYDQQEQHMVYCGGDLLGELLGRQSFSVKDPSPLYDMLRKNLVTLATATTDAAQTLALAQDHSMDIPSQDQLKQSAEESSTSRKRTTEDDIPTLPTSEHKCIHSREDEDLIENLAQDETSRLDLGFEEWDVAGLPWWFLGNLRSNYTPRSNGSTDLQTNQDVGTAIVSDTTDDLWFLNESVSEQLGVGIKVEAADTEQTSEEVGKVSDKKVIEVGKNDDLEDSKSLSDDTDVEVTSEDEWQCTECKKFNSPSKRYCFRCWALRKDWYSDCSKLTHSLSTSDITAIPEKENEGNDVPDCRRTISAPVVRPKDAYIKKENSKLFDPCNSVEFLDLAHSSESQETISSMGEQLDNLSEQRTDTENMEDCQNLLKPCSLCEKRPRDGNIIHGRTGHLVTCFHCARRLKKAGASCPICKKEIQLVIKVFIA
Target sequence (Q00987 whole entry, looked up): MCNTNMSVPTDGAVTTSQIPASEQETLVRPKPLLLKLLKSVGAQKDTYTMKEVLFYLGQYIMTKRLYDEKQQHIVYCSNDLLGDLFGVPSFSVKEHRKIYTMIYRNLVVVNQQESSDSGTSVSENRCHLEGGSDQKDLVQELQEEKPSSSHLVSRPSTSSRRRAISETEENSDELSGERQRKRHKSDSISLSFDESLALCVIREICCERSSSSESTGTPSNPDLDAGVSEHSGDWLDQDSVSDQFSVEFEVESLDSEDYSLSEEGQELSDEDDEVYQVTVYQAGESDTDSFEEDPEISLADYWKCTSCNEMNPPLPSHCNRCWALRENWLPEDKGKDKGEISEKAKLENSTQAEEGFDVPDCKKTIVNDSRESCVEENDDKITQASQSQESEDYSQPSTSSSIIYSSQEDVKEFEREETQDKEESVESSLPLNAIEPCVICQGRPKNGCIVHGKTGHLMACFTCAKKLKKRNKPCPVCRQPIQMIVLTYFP
HIF-2a conf: HIF-2a reporter inhibitor retest, confirmation, luminescence, 786-0 RCC cells; HIF-2a luciferase reporter luminescence, overnight; AID 651580, 2012; shares compounds with HIF-2a inh; 56% of 1,800 active; inhibition, % at 18.8 µM;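 active means mean inhibition across four replicates of at least 40 percent at the single tested concentration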
HIF-1a counter: HIF-1a luciferase reporter signal reduction – MiaPaCa-2 cells, single concentration, counter-screen for HIF-2a inhibitor project, confirmation; shares compounds with HIF-2a inh; MiaPaCa-2 HIF-1a luciferase reporter, desferoxamine, overnight; inhibition, % at 18.8 µM; 72% of 1,800 active; AID 651589, 2012;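 active means mean inhibition of the reporter signal across four replicates at the single tested dose of 50% or more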
Hits are given with their value; . = inactive; / = no result shown; ! = not active in a repeat.

SMILES | CF NFkB block | TROY signal inh | Peg3 promoter | HIF-2a inh | KKLEB tox | TWEAK-Fn14 inh | HIF-2a conf | HIF-1a counter | others
COc1ccc(/C=c2/sc3n(c2=O)C(c2ccccc2OC)C2=C(N=3)c3ccccc3CC2)cc1O (stereo not drawn) | . | . | . | 41 | . | . | . | 64
N=c1c2c(-c3ccccc3)c(-c3ccccc3)n(Cc3ccco3)c2ncn1CCCN1CCOCC1 | . | . | 99 | . | . | . | / | / | Mdm2 MdmX conf=102
Cn1cncc1C#Cc1c(C=O)[nH]c2ccccc12 | . | . | . | 43 | . | . | . | 88
COc1ccccc1-c1nnc(Sc2nc([N+](=O)[O-])nn2C)o1 | . | . | 66 | . | . | 84 | / | / | Mdm2 MdmX conf=97
COC(=O)c1ccccc1NC1=C/C(=N\S(=O)(=O)c2cccs2)c2ccccc2C1=O | 83.1 | 51.5! | 86.2 | . | -71.6 | 99.3 | / | / | Mdm2 MdmX conf=96.5
Cn1nnnc1Sc1ncnc2scc(-c3ccc([N+](=O)[O-])cc3)c12 | 71 | 54 | 102 | 92 | -63 | 92 | 97 | 100 | Mdm2 MdmX conf=103
O=C(CCCc1nc(-c2ccccc2Cl)no1)NC1CCCC1 | . | 51.8 | . | 87.7 | . | 91.5 | 96.3 | 64.4
Cc1ccc(C(=O)NC(=C(Cl)Cl)S(=O)(=O)c2ccccc2)cc1 | . | . | 79 | 89 | . | 84 | . | .
NCCNc1ccc([N+](=O)[O-])c(Sc2nc3ccccc3[nH]2)c1 | . | . | . | . | . | . | / | /
CCCCCCCNC(=O)C1(CC2CC(c3ccc(Cl)cc3)=NO2)CCN(C(=O)Cc2ccc(F)cc2)CC1 (stereo not drawn) | . | . | . | . | . | . | / | /
Cc1nc(SCCC(=O)O)c2cc(-c3ccccc3)sc2n1 | . | . | . | 85 | . | . | 91 | .
CCN(CC)S(=O)(=O)c1cc(NC(=O)Cn2ncc(Cl)c(Cl)c2=O)ccc1C | 89 | 89 | 101 | 97 | -66 | 98 | 48 | 104 | Mdm2 MdmX conf=103
COC(=O)c1ccc(C(=O)OC)c(-n2c(=O)c3ccccc3c3ccccc3c2=O)c1 | . | . | . | 45.4 | . | . | 52.0 | .
Cc1cc(C)c(C#N)c(SCc2nnc(-c3ccccc3[N+](=O)[O-])o2)n1 | . | . | . | . | . | . | / | /
CC(=NNC(=S)Nc1ccc(C)cc1)c1ccccn1 | . | . | 74 | 61 | . | . | . | .
O=C1C=CC(=O)N1Cc1ccccn1 | . | . | . | . | . | . | / | /
S=C(Nc1cc(Cl)cc(Cl)c1)NC1CCN(Cc2ccccc2)CC1 | . | . | 94.4 | 41.7 | . | . | . | 107.4
N#C/C(=C\c1ccccc1[N+](=O)[O-])C(=O)NCc1ccccc1 | . | . | . | . | . | . | / | /
Cc1ccc2c(c1)C(c1ccccc1)N(C(=O)c1cc3ccccc3oc1=O)CC(=O)N2 (stereo not drawn) | . | . | . | . | . | . | / | /
CNC(=O)NC(=O)COC(=O)CCCSc1nc2ccccc2s1 | . | . | . | 64 | . | 59 | 85 | 57
Cc1oc(-c2cccc(Cl)c2)nc1CSCC(=O)O | . | . | . | 43 | . | . | . | .
Cn1nnnc1Sc1ncnc2scc(-c3cccc(Br)c3)c12 | 80 | 67 | 94 | 82 | -52 | 99 | 97 | 102 | Mdm2 MdmX conf=103
Cc1nc(/C(=N/O)C(N)=O)cs1 | . | . | . | 45 | . | . | . | .
Cn1c(COc2cccc3ccccc23)nnc1SCC(=O)OC1CCCCC1 | . | . | . | 67 | . | . | . | .
CC(=O)Oc1ccccc1/C=C/c1ccc2ccccc2[n+]1C | . | . | . | . | . | . | / | /
SMILES | CF NFkB block | TROY signal inh | Peg3 promoter | HIF-2a inh | KKLEB tox | TWEAK-Fn14 inh | HIF-2a conf | HIF-1a counter | others
CCOC(=O)c1c(C)nn(-c2ccc(NC(=O)/C=C/C(=O)O)cc2)c1C | . | . | . | 74 | . | 61 | 48 | .
CSCCC1Nc2ccc(S(=O)(=O)N3CCOCC3)cc2NC1=O (stereo not drawn) | . | . | . | . | . | . | / | /
C(#CC12CC3CC(CC(C3)C1)C2)CN1CCOCC1 | . | . | . | 41 | . | . | . | .
CC(C)(O)C#Cc1ccc(N2C(c3ccsc3)=Cc3ccc(F)cc3C2c2c[nH]c3ccc(C#N)cc23)cc1 (stereo not drawn) | / | . | / | . | / | . | / | /
O=C(O)c1ccccc1NC(=O)C(Cc1ccccc1)N1C(=O)c2ccccc2C1=O (stereo not drawn) | . | . | . | 42 | . | . | . | .
CCN(C(=O)COC(=O)/C(=C/c1ccccc1)n1nnnc1C)C1CCCCC1 | . | . | . | 42 | . | . | . | 63
O=C(Nc1ccc2nc3n(c(=O)c2c1)CCCCC3)c1c(F)ccc([N+](=O)[O-])c1F | 87 | 86 | 108 | 88 | -87 | 106 | 98 | 96 | Mdm2 MdmX conf=103
CCn1c(/C=N/Nc2ccc(C(=O)O)cc2)nc2ccccc21 | . | . | . | . | . | . | / | /
O=C(O)c1ccc(Sc2nnnn2-c2ccccc2)c([N+](=O)[O-])c1 | . | . | . | . | . | . | / | /
CSC(=Nc1ccccc1)N=C(SCc1ccccc1)N(C)C | . | . | 96 | 83 | . | 80 | 74 | 107
CCOC(=O)c1c(C)[nH]c(C)c1C(=O)COC(=O)CNC(=O)C1CCCCC1 | . | . | . | . | . | . | / | /
COc1ccc(Nc2cc(C)nc(NCc3ccccc3)n2)cc1 | . | . | . | . | . | . | / | /
CCOC(=O)C1CCN(C(=O)Cn2cccc2C(=O)c2ccccc2)CC1 | . | . | . | . | . | . | / | /
COc1ccc(Br)cc1/C=C/C(=O)c1ccc(NC(C)=O)cc1 | . | . | 106 | 85 | . | 84 | 64 | 106
O=C1c2ccccc2-c2nc3ccccc3nc21 | . | . | . | . | . | . | / | /

High-throughput results (PubChem BioAssay)
